Assay results reported in PubChem BioAssay AID1159580 (chemical genetic matrix, 2015).
Several values for one entry are separate records, joined by “and”; a condition that tells them apart may be missing. Equal values may be shown once. The campaign covered roughly 5,500 compounds. About 2,000 (36%) were called active. Not shown: some 18% with an inconclusive outcome. Rule as the data show it: active = normalized growth mostly below about 0.91 (no sharp cut-off); inconclusive = no clear call, values can overlap the other calls; inactive = mostly above about 0.92. This is one part of the list.

Experiment: chemical genetic growth profiling, strain panel (AID 1159580);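 also: tested at 20 µM; growth read once vehicle control cultures reached saturation at 30 °C; 1 = growth at the plate median or of vehicle wells; lower values mean less growth of the strain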
Settings: S. cerevisiae deletion strains, growth OD

Measured: normalized growth

CC(=O)NCc1c(I)c(NC(C)=O)c(I)c(C(=O)O)c1I
inactive: locus YAL013W, strain DEP1, stronger effect = lower value 0.997 | locus YAL021C, strain ccr4, stronger effect = lower value 0.989 | locus YAL026C, strain drs2, stronger effect = lower value 0.997 | locus YAL030W, strain snc1, stronger effect = lower value 1 | locus YBL061C, strain skt5, stronger effect = lower value 0.994 | locus YBR009C, strain hhf1, stronger effect = lower value 0.991 | locus YBR021W, strain FUR4, stronger effect = lower value 1.02 | locus YBR023C, strain chs3, stronger effect = lower value 0.993 | locus YBR171W, strain sec66, stronger effect = lower value 0.995 | locus YBR229C, strain ROT2, stronger effect = lower value 0.999 | locus YBR231C, strain swc5, stronger effect = lower value 1 | locus YBR279W, strain paf1, stronger effect = lower value 0.989 | locus YCL011C, strain gbp2, stronger effect = lower value 1 | locus YCL016C, strain dcc1, stronger effect = lower value 0.993 | locus YCL029C, strain bik1, stronger effect = lower value 0.982 | locus YCL061C, strain MRC1, stronger effect = lower value 0.983 | locus YCL069W, strain vba3, stronger effect = lower value 1 | locus YCR088W, strain abp1, stronger effect = lower value 1 | locus YDL005C, strain med2, stronger effect = lower value 1 | locus YDL035C, strain GPR1, stronger effect = lower value 1.01 | locus YDL040C, strain nat1, stronger effect = lower value 1 | locus YDL074C, strain BRE1, stronger effect = lower value 0.982 | locus YDL101C, strain DUN1, stronger effect = lower value 0.991 | locus YDL134C, strain PPH21, stronger effect = lower value 0.999 | locus YDL185W, strain tfp1, stronger effect = lower value 0.959 | locus YDL192W, strain arf1, stronger effect = lower value 0.99 | locus YDR001C, strain nth1, stronger effect = lower value 1.01 | locus YDR069C, strain doa4, stronger effect = lower value 0.999 | locus YDR101C, strain arx1, stronger effect = lower value 0.996 | locus YDR137W, strain rgp1, stronger effect = lower value 1.01 | locus YDR150W, strain NUM1, stronger effect = lower value 0.995 | locus YDR159W, strain sac3, stronger effect = lower value 0.99 | locus YDR162C, strain NBP2, stronger effect = lower value 0.997 | locus YDR195W, strain ref2 0.989 | locus YDR297W, strain sur2, stronger effect = lower value 0.995 | locus YDR318W, strain mcm21, stronger effect = lower value 0.984 | locus YDR334W, strain swr1, stronger effect = lower value 0.999 | locus YDR335W, strain msn5, stronger effect = lower value 1.01 | locus YDR388W, stronger effect = lower value 0.998 | locus YDR392W, strain spt3, stronger effect = lower value 0.957 | locus YDR502C, strain sam2, stronger effect = lower value 1 | locus YEL003W, strain gim4, stronger effect = lower value 1.01 | locus YEL037C, strain rad23, stronger effect = lower value 1 | locus YEL061C, strain CIN8 (second series), stronger effect = lower value 1 | locus YEL061C, strain CIN8, stronger effect = lower value 0.997 | locus YER015W, strain faa2, stronger effect = lower value 0.987 | locus YER016W, strain bim1, stronger effect = lower value 1 | locus YER110C, stronger effect = lower value 0.996 | locus YER111C, strain swi4, stronger effect = lower value 0.994 | locus YER155C, strain BEM2 (second series), stronger effect = lower value 1.01 | locus YER155C, strain BEM2, stronger effect = lower value 0.998 | locus YER167W, strain BCK2, stronger effect = lower value 1 | locus YFR010W, strain ubp6, stronger effect = lower value 0.998 | locus YGL078C, strain dbp3, stronger effect = lower value 1 | locus YGL086W, strain mad1, stronger effect = lower value 1.02 | locus YGL167C, strain pmr1, stronger effect = lower value 0.992 | locus YGL173C, strain kem1, stronger effect = lower value 0.995 | locus YGL227W, strain vid30, stronger effect = lower value 1 | locus YGL240W, strain doc1, stronger effect = lower value 0.986 | locus YGL248W, strain PDE1, stronger effect = lower value 1.01 | locus YGL253W, strain hxk2, stronger effect = lower value 0.996 | locus YGR078C, strain PAC10, stronger effect = lower value 1 | locus YGR135W, strain pre9, stronger effect = lower value 0.997 | locus YGR229C, strain SMI1, stronger effect = lower value 1 | locus YGR252W, strain gcn5, stronger effect = lower value 1.16 | locus YHR013C, strain ard1, stronger effect = lower value 0.997 | locus YHR027C, strain rpn1, stronger effect = lower value 1.01 | locus YHR030C, strain SLT2, stronger effect = lower value 0.996 and 1.01 | locus YHR079C, strain IRE1 (second series), stronger effect = lower value 0.992 | locus YHR079C, strain IRE1, stronger effect = lower value 1.02 | locus YHR094C, strain hxt1, stronger effect = lower value 0.98 | locus YHR129C, strain ARP1, stronger effect = lower value 0.997 | locus YHR142W, strain chs7, stronger effect = lower value 1.02 | locus YHR200W, strain rpn10, stronger effect = lower value 0.988 | locus YIL066C, strain RNR3, stronger effect = lower value 1 | locus YIL073C, strain SPO22, stronger effect = lower value 0.986 | locus YIL125W, strain kgd1, stronger effect = lower value 0.99 | locus YIR030C, strain dcg1, stronger effect = lower value 0.993 | locus YJL092W, strain hpr5, stronger effect = lower value 0.998 | locus YJL095W, strain BCK1 (second series), stronger effect = lower value 1 | locus YJL095W, strain BCK1, stronger effect = lower value 0.98 and 1.02 | locus YJL115W, strain asf1, stronger effect = lower value 0.993 | locus YJL129C, strain trk1, stronger effect = lower value 0.995 | locus YJL134W, strain LCB3, stronger effect = lower value 1 | locus YJL154C, strain vps35, stronger effect = lower value 1 | locus YJL164C, strain tpk1, stronger effect = lower value 0.996 | locus YJL166W, strain qcr8, stronger effect = lower value 0.991 | locus YJL168C, strain set2, stronger effect = lower value 0.992 | locus YJL187C, strain SWE1 (second series), stronger effect = lower value 0.987 | locus YJL187C, strain SWE1, stronger effect = lower value 1.02 | locus YJR043C, strain POL32, stronger effect = lower value 0.982 | locus YJR066W, strain TOR1, stronger effect = lower value 0.974
